Consider 35 molecules from PubChem BioAssay.

The assay is described as follows: HepG2 cell viability effects, profiling panel, calcein-AM fluorescence, 48 h, basal (AID 1164). Also: test concentration not given here. As to conditions: higher = more signal.
For the molecule `COc1ccc(C#Cc2ccc3c(c2)[C@]2(C(=O)N3)[C@H](C(=O)N3CCN(c4ncccn4)CC3)[C@H]3C(=O)O[C@H](c4ccccc4)[C@H](c4ccccc4)N3[C@@H]2c2ccc(O)cc2)cc1`, the z-score was 0.804.

On to `CCCC[C@H]1C[C@@H]1[C@@H]1N(P(=O)(c2ccccc2)c2ccccc2)[C@](CO)(c2ccccc2)CC12CC2`, for which the z-score was -1.96.

Take `O=C(N1CCCCC1)[C@]1(CCS(=O)(=O)c2ccccc2)N=C(c2ccc(OCCCO)cc2)O[C@@H]1c1ccccc1`: the z-score is -0.663.

Regarding `OCCCc1cc[n+](Cc2cccc(OC(F)(F)F)c2)cc1`, the z-score was -1.18.

On to `COc1ccc([Si](C)(C)[C@H]2[C@H](CC(=O)N3CCC[C@H]3CO)O[C@@]3(C(=O)N(Cc4cccc(N5CCC5=O)c4)c4ccccc43)[C@@H]2C)cc1`, for which the z-score is -0.108.

Take `CCCNC(=O)[C@@]1(c2ccc([N+](=O)[O-])cc2)CC(=O)N(CC23CC4CC(CC(C4)C2)C3)[C@@H]1c1ccc(CO)cc1I`: the z-score was -4.9.

With `CCCNC(=O)[C@@]1(C)c2ccccc2C(=O)N(Cc2cc(F)cc(C(F)(F)F)c2)[C@H]1c1ccc(CO)cc1`, the z-score is -0.14.

Consider `C=C[C@H](C)[C@H](OC(=O)Nc1ccc(OC)cc1)c1ccc(O)c2ccccc12`, for which the z-score is -1.87.

On to `O=c1cccc(-c2ccccc2)o1`, for which the z-score was -0.738.

Consider `CC1CC/C=C\[C@H]2OC34C=CCN(Cn5nnc6ccccc65)C(=O)[C@H]3N(CCCO)C(=O)[C@@H]4C2C(=O)O1` (stereo not given in full), for which the z-score is -0.501.

As for `COc1ccc(C#Cc2ccc3c(c2)[C@]2(C(=O)N3)[C@H](c3ccc(OCCO)cc3)N3[C@H](c4ccccc4)[C@H](c4ccccc4)OC(=O)[C@H]3[C@@H]2C(=O)Nc2nc3ccccc3s2)cc1`, the z-score was 0.891.

As for `C=C(C(=O)CC[C@H](OC(=O)c1cccnc1)c1ccccc1OCCO)C(C)C`, the z-score was -0.967.

In the case of `C=CC[C@@]1(C(=O)NCCN2CCOCC2)N=C(c2ccc(OCCCO)cc2)O[C@@H]1c1ccccc1CN=[N+]=[N-]`, the z-score is 0.88.

On to `C=CCOC(=O)[C@H]1[C@@H]2C(=O)O[C@@H](c3ccccc3)[C@@H](c3ccccc3)N2[C@@H](c2ccc(OCCOC(=O)[C@@H]3C[C@@H]4C(=O)NCC(=O)N4[C@@H]3c3ccc(O)cc3)cc2)[C@]12C(=O)Nc1ccc(I)cc12`, for which the z-score was -0.368.

Take `CCOC(=O)C[C@H]1[C@H](OC(=O)c2ccc(C(=O)c3ccccc3)cc2)[C@@H](NC(=O)c2ccc3ccccc3n2)c2cc(OCCCO)ccc2N1C(=O)c1ccc2ccccc2n1`: the z-score was 0.674.

Regarding `C=CCC(OC(C)=O)[C@@H]1[C@@H](N(Cc2ccc(-c3cccc(C(F)(F)F)c3)o2)C(=O)Cc2ccc(OC)cc2)c2cc(OCCCO)ccc2N1C(=O)Cc1ccc(OC)cc1` (stereo not given in full), the z-score is 0.641.

Take `C=CCC(OC(C)=O)[C@@H]1[C@@H](N(Cc2ccc(-c3ccccc3)cc2)C(=O)c2ccc(C)cc2)c2cc(OCCCO)ccc2N1C(=O)Cc1ccc(OC)cc1` (stereo not given in full): the z-score is 2.23.

`C=C(COC)C(=O)CC[C@@H](OC(=O)c1ccccc1-c1ccccc1C(=O)O)c1ccc(CO)o1`: the z-score is -2.67.

With `CN(C)CCCC[C@@H]1NC(=O)[C@@H]2C[C@H](C(=O)NCCCCCN)[C@H](c3ccc(O)cc3)N2C1=O`, the z-score was -0.0772.

With `CN(C)CCCN1C(=O)[C@@]2(c3ccc([N+](=O)[O-])cc3)CC(=O)N(C3CCCCC3)[C@@H]2c2ccc(CO)cc21`, the z-score was -0.816.

In the case of `O=C1C2C=CC(C(O)c3cccc4ccccc34)N(n3cnnc3)C2C(=O)N1Cc1ccccc1` (stereo not given), the z-score is -1.6.

On to `COCCCNC(=O)[C@]1(Cc2ccccc2N=[N+]=[N-])N=C(c2ccc(OCCCO)cc2)O[C@@H]1c1ccccc1CN=[N+]=[N-]`, for which the z-score was -1.77.

As for `C=C(COC)C(=O)CC[C@H](OC(=O)c1cccnc1)c1ccccc1OCCO`, the z-score was -1.24.

As for `CCOC(=O)N1C(c2ccc(OCCCO)cc2)=NC(C(=O)OC)N1C(=O)OCC` (stereo not given), the z-score was 0.21.

In the case of `C=CCOC(=O)[C@H]1[C@@H]2C(=O)O[C@@H](c3ccccc3)[C@@H](c3ccccc3)N2[C@@H](c2ccc(OCCOC(=O)[C@H]3C[C@H]4C(=O)N[C@@H](CCCC[N+](C)(C)C)C(=O)N4[C@H]3c3ccc(O)cc3)cc2)[C@]12C(=O)Nc1ccccc12`, the z-score was 0.549.

As to `CC(C)N1C(=O)c2ccccc2[C@](C)(C(=O)NCCCN(C)C)[C@@H]1c1ccc(CO)cc1`, the z-score is 0.446.

Turning to `C=CCC(OC(C)=O)[C@@H]1[C@@H](N(Cc2ccc(-c3ccccc3)cc2)C(=O)c2ccc(C)cc2)c2cc(OCCCO)ccc2N1C(=O)c1ccc2ccccc2n1` (stereo not given in full), the z-score was 1.85.

`COC(=O)[C@@]1(Cc2ccc(F)cc2)[C@H]2c3cc(C(=O)N4CCCC4)n(Cc4ccc(Cl)c(C(F)(F)F)c4)c3C[C@H]2CN1C(=O)c1ccccc1`: the z-score was -0.452.

Consider `COCCCNC(=O)[C@@]1(Cc2ccccc2I)c2ccccc2C(=O)N(Cc2ccccc2)[C@H]1c1ccc(CO)cc1`, for which the z-score is 0.828.

Turning to `CC(=O)NCCCC[C@@H]1NC(=O)[C@@H]2C[C@H](C(=O)NCc3ccc(F)cc3)[C@H](c3ccc(O)cc3)N2C1=O`, the z-score is -0.797.

Consider `CCOC(=O)C1=CC[C@@H](c2cccc(Cl)c2)N(S(=O)(=O)c2ccc(C)cc2)[C@H]1c1ccc(C#N)cc1`, for which the z-score is -0.474.

As for `CCCNC(=O)[C@@]1(C)c2ccccc2C(=O)N(Cc2cc(C(F)(F)F)cc(C(F)(F)F)c2)[C@H]1c1ccc(CO)cc1`, the z-score was 0.0751.

Take `COC(=O)c1c2oc(c1C(=O)OC)C(=O)N[C@H](Cc1ccccc1)Cn1nncc1C1(CCCCC1)NC(=O)N[C@H](CO)CC2`: the z-score is 0.8.

Turning to `CN(C)CCCC[C@@H]1NC(=O)[C@@H]2C[C@H](C(=O)NCc3ccc(F)cc3)[C@H](c3cccc(OCCO)c3)N2C1=O`, the z-score is 0.554.

In the case of `COc1ccc([Si](C)(C)[C@@H]2[C@@H](CCn3cc([C@H](O)c4ccccc4)nn3)O[C@]3(C(=O)N(C)c4ccccc43)[C@H]2C)cc1`, the z-score is -1.01.
